The nature of assay [1]: qHTS for Inhibitors of the Functional Ribonucleoprotein Complex (vRNP) of Lassa (LASV) Arenavirus: LASV Primary Screen - GLuc reporter signal (AID 1347082; calls by dose curve; tested in HEK293 reporter line; further: nearly all actives have a fitted effect of over 60% in size; on activity change, negative = inhibition: series mostly up to about 57 µM). On the technique in general: qHTS replaces the single test concentration by a dilution series.
A short description of assay [2]: qHTS for Inhibitors of the Functional Ribonucleoprotein Complex (vRNP) of Lassa (LASV) Arenavirus: Viability assay - alamar blue signal for LASV Primary Screen (AID 1347083; calls by dose curve; tested in HEK293 reporter line; further: nearly all actives have a fitted effect of over 80% in size; on activity change, negative = reduced viability: series mostly up to about 57 µM).
Assay [3] in a line: qHTS for Inhibitors of the Functional Ribonucleoprotein Complex (vRNP) of Lymphocytic Choriomeningitis Arenaviruses (LCMV): Viability assay - alamar blue signal for LCMV Primary Screen (AID 1347085; calls by dose curve; tested in HEK293 reporter line; further: nearly all actives have a fitted effect of over 80% in size; on activity change, negative = lower viability: series mostly up to about 57 µM).
Assay [4] addresses Nucleoprotein (Lymphocytic choriomeningitis virus (strain Armstrong)) (UniProt P09992). The assay can be described thus: qHTS for Inhibitors of the Functional Ribonucleoprotein Complex (vRNP) of Lymphocytic Choriomeningitis Arenaviruses (LCMV): LCMV Primary Screen - GLuc reporter signal (AID 1347086). Further: nearly all actives have a fitted effect of over 70% in size. On activity change, negative = inhibition: series mostly up to about 57 µM.

Records with an inconclusive call do not appear. A number with no mark means an inactive call. Calls of active or inactive are those of the source. Unless noted, the call rests on the fitted dose curve.
On the % scale 0 is the no-effect control and ±100 the full control effect; potency means the concentration at half of the fitted maximal effect.

Sequence of Nucleoprotein (Lymphocytic choriomeningitis virus (strain Armstrong)) (P09992 whole entry, looked up): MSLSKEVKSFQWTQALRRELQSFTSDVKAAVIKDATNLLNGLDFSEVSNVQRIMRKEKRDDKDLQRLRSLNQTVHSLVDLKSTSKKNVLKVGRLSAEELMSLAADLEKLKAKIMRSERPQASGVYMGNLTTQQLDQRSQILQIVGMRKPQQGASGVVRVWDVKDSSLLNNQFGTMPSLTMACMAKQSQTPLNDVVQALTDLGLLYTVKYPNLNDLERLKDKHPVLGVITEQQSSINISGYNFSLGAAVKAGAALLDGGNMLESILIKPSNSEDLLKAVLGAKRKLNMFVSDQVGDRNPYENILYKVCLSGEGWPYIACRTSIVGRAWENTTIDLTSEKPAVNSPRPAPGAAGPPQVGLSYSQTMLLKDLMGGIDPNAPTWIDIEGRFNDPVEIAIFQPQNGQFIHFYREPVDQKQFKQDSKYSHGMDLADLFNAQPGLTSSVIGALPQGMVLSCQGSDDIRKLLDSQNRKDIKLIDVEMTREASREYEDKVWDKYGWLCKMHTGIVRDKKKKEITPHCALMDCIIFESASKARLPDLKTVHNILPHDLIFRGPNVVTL

In the case of `COc1c(OC)c(O)c2c(=O)cc(-c3c(O)cccc3O)oc2c1OC`, the Potency entry in assay [1], in assay [2], in assay [3] and in assay [4] was “inactive” each time.

On to `COc1c2ccoc2c(OC[C@@H](OC(C)=O)C(C)(C)O)c2oc(=O)ccc12`, for which the Potency result in assay [1], in assay [2], in assay [3] and in assay [4] was “inactive” throughout.

With `COc1ccc(C(=O)OC2C[C@H]3CC[C@@H](C2)N3O)cc1OC` (stereo not given in full), the Potency entry in assay [1], in assay [2], in assay [3] and in assay [4] was “inactive” in each case.

Take `CC(C=CC(O)=C1C(=O)CNC1=O)=C[C@@H](C)C1OC2(C)OC(C(=O)C3O[C@@]32C)C1C` (stereo not given in full): the Potency result in assay [1], in assay [2], in assay [3] and in assay [4] was “inactive” throughout.

With `Nc1ncnc2c1ncn2[C@@H]1O[C@H](COP(=O)(O)OP(=O)(O)OP(=O)(O)OP(=O)(O)OC[C@@H]2O[C@H](n3cnc4c(N)ncnc43)[C@@H](O)[C@H]2O)[C@@H](O)[C@H]1O`, the Potency result in assay [1], in assay [2], in assay [3] and in assay [4] was “inactive” each time.

With `CC(=O)OC[C@H]1O[C@@H](O[C@H]2C[C@]3(C)C(C[C@@H](O)C4C([C@]5(C)CC[C@@H](C(C)(C)O)O5)CC[C@]43C)[C@@]3(C)CC[C@H](O)C(C)(C)C23)[C@H](O[C@@H]2O[C@@H](C)[C@H](O)[C@@H](O)[C@H]2O)[C@@H](O)[C@@H]1O` (stereo not given in full), the Potency result in assay [1], in assay [2], in assay [3] and in assay [4] was “inactive” each time.

In the case of `c1ccc(-c2ccncc2)cc1`, the Potency entry in assay [1], in assay [2], in assay [3] and in assay [4] was “inactive” each time.

Consider `CCC/C=C/C/C=C/C=C/C=N/NN=O`, for which the Potency result in assay [1], in assay [2], in assay [3] and in assay [4] was “inactive” each time.

Turning to `CCCCCCCCCCCCOC(C)=O`, the Potency result in assay [1], in assay [2], in assay [3] and in assay [4] was “inactive” each time.

As for `CCCCC[C@H](O)C=C[C@H]1[C@H](O)CC(=O)[C@H]1CCCCCCC(=O)O`, the Potency entry in assay [1], in assay [2], in assay [3] and in assay [4] was “inactive” throughout.

For the compound `C=C(CC1CC(O)[C@]2(C)OC3CC4OC5C[C@]6(C)O[C@]7(C)CCC8OC9C[C@]%10(C)OC%11C(C)=CC(=O)OC%11CC%10OC9C[C@@H](C)C8OC7CC6O[C@]5(C)C/C=C\C4OC3CC2O1)C(=O)O` (stereo not given in full), the Potency entry in assay [1], in assay [2], in assay [3] and in assay [4] was “inactive” each time.

On to `C1CCC2(CCCCO2)OC1`, for which the Potency result in assay [1], in assay [2], in assay [3] and in assay [4] was “inactive” each time.

Regarding `CCCCC/C=C\C[C@@H]1O[C@H]1C(O)/C=C\C/C=C\CCCC(=O)O` (stereo not given in full), the activity change, negative = inhibition in assay [1] is 2.65% [at 0.757 µM]; in assay [4] it was 17.5% [at 0.757 µM]. For the same compound, the activity change, negative = reduced viability in assay [2] is 5.76% [at 0.757 µM]. Moreover, in assay [3], the activity change, negative = lower viability was 11% [at 0.757 µM].

Consider `C[C@@H]1O[C@@H](O[C@H]2[C@H](O)[C@@H](O)[C@H](Oc3c(-c4ccc(O)c(O)c4)oc4cc(O)cc(O)c4c3=O)O[C@@H]2CO)[C@H](O)[C@H](O)[C@H]1O`, for which the Potency entry in assay [1], in assay [2], in assay [3] and in assay [4] was “inactive” each time.

Regarding `O=C(/C=C/c1ccc(O)c(O)c1)c1ccc(O)cc1O`, the Potency entry in assay [1], in assay [2], in assay [3] and in assay [4] was “inactive” throughout.

Turning to `CCOC(=O)[C@H]1O[C@H]1C(=O)N[C@@H](CC(C)C)C(=O)NCCC(C)C`, the Potency result in assay [1], in assay [2], in assay [3] and in assay [4] was “inactive” throughout.

As for `CC(=O)OC[C@]12CCC(C)=C[C@H]1O[C@@H]1[C@H](O)[C@@H](OC(C)=O)[C@@]2(C)[C@]12CO2`, the Potency result in assay [1], in assay [2], in assay [3] and in assay [4] was “inactive” each time.

Turning to `C=C(C)[C@@H]1CC[C@]2(C(=O)O)CC[C@]3(C)C(CCC4[C@@]5(C)CC[C@H](O)C(C)(C)C5CC[C@]43C)C12` (stereo not given in full), the Potency entry in assay [1], in assay [2], in assay [3] and in assay [4] was “inactive” in each case.

Regarding `COc1c2c(nc3occc13)C(CC=C(C)C)(OC)C(O)CC2` (stereo not given), the Potency entry in assay [1], in assay [2], in assay [3] and in assay [4] was “inactive” in each case.

For the compound `C[C@@H]1O[C@@H](O[C@H]2CC[C@@H](O[C@H]3[C@H](O)C[C@H](c4ccc5c(c4O)C(=O)C4=C(C5=O)[C@@]5(O)C(=O)C[C@](C)(O[C@H]6CC[C@H](O[C@H]7C=CC(=O)[C@H](C)O7)[C@H](C)O6)C[C@@]5(O)C=C4)O[C@@H]3C)O[C@H]2C)C=CC1=O`, the Potency result in assay [1], in assay [2], in assay [3] and in assay [4] was “inactive” in each case.

Turning to `CCCCC/C=C\C/C=C\C/C=C\C=C\C(O)CCCC(=O)O` (stereo not given), the activity change, negative = inhibition in assay [1] is -8.78% [at 0.757 µM]; in assay [4], -6.07% [at 0.757 µM]. Besides, in assay [2], the activity change, negative = reduced viability is 7.65% [at 0.757 µM]. The activity change, negative = lower viability in assay [3] was 16.2% [at 0.757 µM].

In the case of `CCCc1ccc(OC)cc1`, the Potency entry in assay [1], in assay [2], in assay [3] and in assay [4] was “inactive” throughout.

On to `COc1ccc(-c2cnc(-c3cccnc3)o2)cc1`, for which the Potency entry in assay [1], in assay [2], in assay [3] and in assay [4] was “inactive” each time.

In the case of `CC1(C)C2CC[C@]3(C)C(CC=C4[C@@H]5C[C@@](C)(CO)[C@@H]6C[C@@]5(CC[C@]43C)C(=O)O6)[C@@]2(C)CC[C@@H]1O` (stereo not given in full), the Potency result in assay [1], in assay [2], in assay [3] and in assay [4] was “inactive” in each case.

With `NC(=O)NCCCC(=O)O`, the Potency entry in assay [1], in assay [2], in assay [3] and in assay [4] was “inactive” each time.

In the case of `N#CC(=C1Nc2ccccc2S1)c1ccnc(OCc2ccc(CN3CCOCC3)cc2)n1`, the Potency in assay [1] is 7.69 µM (active); in assay [2], 4.32 µM (active); in assay [3] it was 1.93 µM (active); in assay [4] it was 1.72 µM (active).

For `CCCCCCCC(=O)C(C)C(=O)N(C)[C@H](Cc1ccc(OC)cc1)C(=O)N(C)[C@H](C(N)=O)C(C)C` (stereo not given in full), the Potency result in assay [1], in assay [2], in assay [3] and in assay [4] was “inactive” each time.

In the case of `c1ccc(CN(Cc2ccccc2)Cc2ccccc2)cc1`, the Potency entry in assay [1], in assay [2], in assay [3] and in assay [4] was “inactive” each time.

As to `O=C(O)[C@H]1NC[C@H]2C[C@H]21`, the Potency entry in assay [1], in assay [2], in assay [3] and in assay [4] was “inactive” in each case.

As to `COC(=O)c1cc(O)cc(OC)c1C(=O)c1c(O)cc(C)cc1O`, the Potency entry in assay [1], in assay [2], in assay [3] and in assay [4] was “inactive” in each case.

With `CCCC(=O)OCCC(C)CCC=C(C)C` (stereo not given), the Potency entry in assay [1], in assay [2], in assay [3] and in assay [4] was “inactive” throughout.

Consider `COC(=O)C1=CO[C@@H](OC2OC(CO)C(O)C(O)C2O)[C@@H]2C(CO)=CC[C@H]12` (stereo not given in full), for which the Potency result in assay [1], in assay [2], in assay [3] and in assay [4] was “inactive” throughout.

For the compound `COc1ccc(CNC(=S)NCc2ccc(OC)cc2)cc1`, the Potency result in assay [1], in assay [2], in assay [3] and in assay [4] was “inactive” each time.

On to `CCCCCCC(CO)CCCC` (stereo not given), for which the Potency result in assay [1], in assay [2], in assay [3] and in assay [4] was “inactive” each time.

Turning to `CCCCCCCCCCOS(=O)(=O)O`, the Potency result in assay [1], in assay [2], in assay [3] and in assay [4] was “inactive” in each case.

With `C[C@@H]1CC(=O)[C@H]2CC(CO)=CCC[C@@H]2[C@@]1(C)CC/C(=C/CO)CO`, the Potency entry in assay [1], in assay [2], in assay [3] and in assay [4] was “inactive” throughout.

Regarding `O=C(OCC1OC(Oc2ccc(O)cc2)C(O)C(O)C1O)c1ccccc1` (stereo not given), the Potency result in assay [1], in assay [2], in assay [3] and in assay [4] was “inactive” in each case.

As to `CCNC(=O)CCCC=CC[C@@H]1[C@H](C=CC(O)CCc2ccccc2)[C@@H](O)C[C@@H]1O` (stereo not given in full), the Potency result in assay [1], in assay [2], in assay [3] and in assay [4] was “inactive” in each case.

For the compound `COc1ccc(C=CC(=O)Nc2ccccc2C(=O)O)cc1OC`, the Potency result in assay [1], in assay [2], in assay [3] and in assay [4] was “inactive” in each case.

`COc1ccc(-c2coc3cc(OC)cc(O)c3c2=O)cc1`: the Potency entry in assay [1], in assay [2], in assay [3] and in assay [4] was “inactive” throughout.
